Data: the OligoGym collection

biological target: CYTH1; test: pooled miR-30 sensor sort-seq; sequence = guide strand; settings: shRNA
Note: reference of the scale not given here.

| Sequence | sensor-assay potency score (higher = more potent) |
| --- | --- |
| TTCTGCTATCTCATCCTTCAGC | -0.329 |
| TTTCATTAGCTACTTCTGCTAT | -0.232 |
| AACTTGGTCTTTATTGTCGGGG | -0.623 |
| TTGTCAGTCAGAATGAACCAGC | -0.752 |
| TGCACTGACAATATCGCTGGGC | 0.0607 |
| TATTGCACTGACAATATCGCTG | -0.0444 |

biological target: CYTH4; test: as above; settings: shRNA

| Sequence | sensor-assay potency score (higher = more potent) |
| --- | --- |
| TTGAGGTTGGCGAACTCGTGGC | -0.377 |
| TGATCCTCTGTAACTCTTCCGT | -0.462 |
| TTGAGCAGCCAACCCTCCCGGT | -1.04 |
| AAGGACAACACGTAGCAGGTGT | 0.877 |
| TTCATGGACACAAAGCGCTCGA | -0.11 |
| TTTCGGTGCCACTTGATCCTCT | -0.308 |
| TGTAACTCTTCCGTCTCCCCGC | -0.31 |
| TTGGATATAGCACCCATCCTGC | -0.488 |
| TTGTCGGTCAGGATGAACCAGC | -0.768 |
| TAGCAGGTGTCTGTGGACTGGA | -0.452 |
| TCCATGTTGAACTTCTTGCGCC | -1.08 |

biological target: CYorf15A; test: as above; settings: shRNA

| Sequence | sensor-assay potency score (higher = more potent) |
| --- | --- |
| TTGTGCATTTACAACATGGAGT | -0.696 |
| ATTTACAACATGGAGTTGCTGC | -0.262 |
| TCTGCTTTCTCTCTTAACCCAC | -0.243 |
| TTATTTGCTTTACAAAGTCTAG | -0.983 |
| TTGGAGTTGATTATTAACTAAA | -1.56 |
| TATCTTTTCCATTATTTGCTTT | -0.915 |
| AAGACTTTTTCTTTGTTCCTGT | 0.524 |
| TACAACATGGAGTTGCTGCTTT | 0.408 |
| TTGCATTGTAAAGCTTGCTGAC | -0.311 |
| TTCTTTGTTATAAAGTCACGGC | -0.192 |
| TAAAGCTTGCTGACCAGACGGA | 0.11 |
| TTGCTTTACAAAGTCTAGTAGG | -0.465 |

biological target: DAGLA; test: as above; settings: shRNA

| Sequence | sensor-assay potency score (higher = more potent) |
| --- | --- |
| TTTCTTCTTGTCATGGTCCACC | -0.657 |
| TTGAGGTCGAGGTACTTGGTGT | -0.552 |
| TATAGTTAGGTCGCTGGGGTGG | -0.742 |
| TTGGCAGTGAGGTCGTTGCAGG | -1.13 |
| TTTGTAGCGGAGCATCTCTTGT | -1.44 |
| TTCATCTGAGAGTCTGTCTTGT | 0.509 |
| TAGTTCTCCAGCACCTTGTTGA | -0.467 |
| TTGTTTTCTAAACTCTAAGAGC | -0.925 |
| TTGAGGGTCGGATACTGTGGGC | -1.18 |
| TTAAGTACAAAAAAAGTCTGGG | 0.278 |
| TTTCATCTGAGAGTCTGTCTTG | 0.187 |
